Results filed as inconclusive are left out. Unless noted, calls come from the whole dose curve; as a rule, active = well fitted curve in either direction with a large enough effect (not every such curve was filed as active); inconclusive = small, poorly fitted or top-dose-only effect, or another doubt; inactive = flat fitted curve, though single readings scatter.
How the values were obtained:
[1] = AP1 Signaling Pathway (AID 357); settings: ME-180 AP-1-bla reporter, EGF-induced, beta-lactamase ratio, 5 h; at 17.2 µM (top of the series) unless noted;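 note: ME-180 reporter cells stimulated with EGF at its EC50 level; % is set by controls: 0 for no effect and ±100 for the full control effect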
Outline: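 Titration-series screen for positive or negative modulators of EC50 EGF-induced signaling in ME-180 cells carrying an AP-1-driven beta-lactamase reporter. After 5 hours at 37 degrees Celsius, CCF4 460nm/530nm emission ratio gave %Activity; AC50 values derived.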

[2] = NFAT Signaling Pathway (AID 444); settings: Jurkat NFAT-bla M1, carbachol, beta-lactamase ratio, 5 h; at 17.2 µM (top of the series) unless noted;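 note: carbachol stimulus at about its EC50 of 1 µM final; % is set by controls: 0 for no effect and ±100 for the full control effect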
Outline: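 Jurkat cells with NFAT-driven β-lactamase reporter and co-expressed M1 receptor, stimulated with carbachol (final 1 uM, ~EC50), compound titration, 5 h at 37 °C. CCF4 loaded 1 h at RT; 460/530 nm ratio gave %activity and AC50.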

[3] = Stat Signaling Pathway (AID 446); settings: ME-180 SIE beta-lactamase reporter, IL-6 stimulated, 5 h; at 17.2 µM (top of the series) unless noted;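 note: ME-180 cervical cancer cells given 40 pM IL-6 alongside compound; SIE-controlled beta-lactamase reporter measured as 460/530 nm FRET emission ratio; % is set by controls: 0 for no effect and ±100 for the full control effect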
Outline: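 Reporter line: ME-180 cervical carcinoma, SIE-beta-lactamase. Treatment: compound with 40 pM IL-6, 5 hrs, 37 C, in low-serum OPTI-MEM with 10 mM HEPES pH 7.3. Detection: 460/530 nm fluorescence.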

[4] = biological target: Glucocorticoid receptor (Homo sapiens) (UniProt P04150); experiment: GR-GFP Redistribution (AID 450;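 active = compounds whose dose series gives a full or clear partial fitted curve of increased nuclear translocation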; note: potency is the fitted concentration of half-maximal effect)
Glucocorticoid receptor (Homo sapiens), sequence (P04150 whole entry, looked up): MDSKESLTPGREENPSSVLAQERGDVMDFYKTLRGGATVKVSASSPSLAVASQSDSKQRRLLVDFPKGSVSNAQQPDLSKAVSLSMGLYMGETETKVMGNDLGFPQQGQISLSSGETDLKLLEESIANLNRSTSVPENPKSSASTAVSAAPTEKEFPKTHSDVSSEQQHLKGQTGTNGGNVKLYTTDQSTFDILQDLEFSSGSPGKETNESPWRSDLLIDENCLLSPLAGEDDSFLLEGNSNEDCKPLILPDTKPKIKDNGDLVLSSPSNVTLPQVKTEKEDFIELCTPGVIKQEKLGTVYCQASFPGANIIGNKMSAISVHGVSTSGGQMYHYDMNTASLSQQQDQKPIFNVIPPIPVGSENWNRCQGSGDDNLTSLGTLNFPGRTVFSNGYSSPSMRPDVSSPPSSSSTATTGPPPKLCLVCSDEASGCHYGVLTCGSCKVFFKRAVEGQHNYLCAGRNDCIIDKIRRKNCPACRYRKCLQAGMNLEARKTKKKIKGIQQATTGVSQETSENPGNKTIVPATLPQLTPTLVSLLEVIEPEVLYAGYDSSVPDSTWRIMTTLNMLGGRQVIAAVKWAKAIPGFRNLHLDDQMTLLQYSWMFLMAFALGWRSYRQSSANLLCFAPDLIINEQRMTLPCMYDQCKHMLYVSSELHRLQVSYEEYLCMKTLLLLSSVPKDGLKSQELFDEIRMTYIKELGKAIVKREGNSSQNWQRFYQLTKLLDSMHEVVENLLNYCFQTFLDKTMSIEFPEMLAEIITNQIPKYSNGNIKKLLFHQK

CC(=O)Nc1cc2c(cc1Br)OCCO2
inactive: activity change, negative = inhibition [1] 0.764% | activity change, negative = inhibition [2] -0.709% | activity, negative = inhibition [3] -0.829% | Potency [4] > 20.6 µM

Cn1c(=O)n(C)c2cc(C(=O)c3ccccc3)ccc21
inactive: activity change, negative = inhibition [1] 17.6% | activity change, negative = inhibition [2] -28.2% | activity, negative = inhibition [3] -6.62% | Potency [4] > 20.6 µM

COc1ccc(/C(O)=C2\C(=O)C(=O)N(CCN3CCOCC3)C2c2ccccc2OC)cc1 (stereo not given)
inactive: activity change, negative = inhibition [1] -4.72% | activity change, negative = inhibition [2] 15.6% | activity, negative = inhibition [3] -2.59% | Potency [4] > 20.6 µM

Cc1ccc(C#N)c(SCc2cc3c(cc2Cl)OCO3)n1
inactive: activity change, negative = inhibition [1] 12.7% | activity change, negative = inhibition [2] -1.4% | activity, negative = inhibition [3] 4.71% | Potency [4] > 20.6 µM

CCOc1ccc(-c2nc(C#N)c(N3CCN(CC)CC3)o2)cc1
inactive: activity change, negative = inhibition [1] -12.4% | activity change, negative = inhibition [2] 21% | activity, negative = inhibition [3] 19.7% | Potency [4] > 20.6 µM

CCC1(C)Cc2c(sc3nc4n(c(=O)c23)CCS4)CO1 (stereo not given)
inactive: activity change, negative = inhibition [1] -20.5% | activity change, negative = inhibition [2] -16.6% | activity, negative = inhibition [3] -2.05% | Potency [4] > 20.6 µM

CCC1(C)Cc2c(sc3[nH]c(=O)[nH]c(=O)c23)CS1 (stereo not given)
inactive: activity change, negative = inhibition [1] 6.31% | activity change, negative = inhibition [2] 6.7% | activity, negative = inhibition [3] -2.55% | Potency [4] > 20.6 µM

COc1ccc(/C(O)=C2\C(=O)C(=O)N(Cc3ccco3)C2c2cc(OC)ccc2OC)cc1 (stereo not given)
inactive: activity change, negative = inhibition [1] 8.52% | activity change, negative = inhibition [2] -18% | activity, negative = inhibition [3] -17.9% | Potency [4] > 20.6 µM

COc1ccc(/C=C(/C#N)c2cccnc2)cc1OC
inactive: activity change, negative = inhibition [1] -13.8% | activity change, negative = inhibition [2] -0.696% | activity, negative = inhibition [3] 5.95% | Potency [4] > 20.6 µM

Clc1ccccc1-c1nn2c(-c3ccccn3)nnc2s1
inactive: activity change, negative = inhibition [1] -2.63% | activity change, negative = inhibition [2] -11.1% | activity, negative = inhibition [3] 12.8% | Potency [4] > 20.6 µM

Cc1nc2sc(C#N)c(N)c2c2c1CCCC2
inactive: activity change, negative = inhibition [1] -15.7% | activity change, negative = inhibition [2] -7.96% | activity, negative = inhibition [3] -6.2% | Potency [4] > 20.6 µM

Cc1ccccc1OCC(O)Cn1c(N2CCN(c3ccccc3)CC2)nc2c1c(=O)[nH]c(=O)n2C (stereo not given)
inactive: activity change, negative = inhibition [1] 14.4% | activity change, negative = inhibition [2] -4.3% | activity, negative = inhibition [3] -10.5% | Potency [4] > 20.6 µM

COc1ccc(CCNC(=O)c2ccc(=O)[nH]n2)cc1OC
inactive: activity change, negative = inhibition [1] -1.15% | activity change, negative = inhibition [2] -8.89% | activity, negative = inhibition [3] 3.06% | Potency [4] > 20.6 µM

Cc1occc(=O)c1OC(=O)Nc1ccccc1
inactive: activity change, negative = inhibition [1] 9.9% | activity change, negative = inhibition [2] 1.25% | activity, negative = inhibition [3] 7.55% | Potency [4] > 20.6 µM

O=C(O)C1CCCCN1S(=O)(=O)c1cccc2nsnc12 (stereo not given)
inactive: activity change, negative = inhibition [1] 0.243% | activity change, negative = inhibition [2] 1.79% | activity, negative = inhibition [3] 5.88% | Potency [4] > 20.6 µM

Cc1cc(=O)oc(C)c1C(=O)N[C@@H]1CCCCNC1=O
inactive: activity change, negative = inhibition [1] 9.85% | activity change, negative = inhibition [2] 9.68% | activity, negative = inhibition [3] 9.42% | Potency [4] > 20.6 µM

CCCCOc1ccccc1P(=O)(O)CP(=O)(c1ccccc1)c1ccccc1
inactive: activity change, negative = inhibition [1] -13.5% | activity change, negative = inhibition [2] -17% | activity, negative = inhibition [3] -14.9% | Potency [4] > 20.6 µM

COc1cccc(C2C(C(=O)c3cccs3)=C(O)C(=O)N2c2cc(C)on2)c1 (stereo not given)
inactive: activity change, negative = inhibition [1] -6.29% | activity change, negative = inhibition [2] 16.2% | activity, negative = inhibition [3] -7.97% | Potency [4] > 20.6 µM

COc1cccc(N2C(=O)C(O)=C(C(C)=O)C2c2ccc(OC)c(OC)c2)c1 (stereo not given)
inactive: activity change, negative = inhibition [1] -12.6% | activity change, negative = inhibition [2] 9.05% | activity, negative = inhibition [3] 0.326% | Potency [4] > 20.6 µM

CCOC(=O)c1c(C)n(C)c2ccc(OC)c(NC(=O)CN3CCSCC3)c12
inactive: activity change, negative = inhibition [1] -2.27% | activity change, negative = inhibition [2] -0.789% | activity, negative = inhibition [3] -8.37% | Potency [4] > 20.6 µM

COc1ccc(-c2nnc3sc(COc4ccccc4)nn23)cc1
inactive: activity change, negative = inhibition [1] -22.1% | activity change, negative = inhibition [2] -15.2% | activity, negative = inhibition [3] -8.06% | Potency [4] > 20.6 µM

COc1cccc(NC(=O)CC2SC(=Nc3ccccc3)NC2=O)c1 (stereo not given)
inactive: activity change, negative = inhibition [1] -10.5% | activity change, negative = inhibition [2] 2.42% | activity, negative = inhibition [3] -17.8% | Potency [4] > 20.6 µM

CCN(CC)c1ncc(C)c(=O)[nH]1
inactive: activity change, negative = inhibition [1] 16.3% | activity change, negative = inhibition [2] 2.65% | activity, negative = inhibition [3] 7.65% | Potency [4] > 20.6 µM

COc1ccc(OCC(O)CN2C(=O)NC(C)(C)C2=O)cc1 (stereo not given)
inactive: activity change, negative = inhibition [1] -11.2% | activity change, negative = inhibition [2] 0.93% | activity, negative = inhibition [3] 9.74% | Potency [4] > 20.6 µM

CC/C(=N\O)c1ccc(OC)c(OC)c1
inactive: activity change, negative = inhibition [1] 4.83% | activity change, negative = inhibition [2] 2.19% | activity, negative = inhibition [3] 3.07% | Potency [4] > 20.6 µM
